Source: PubChem (Broad Institute)
Sampled rows, rich in hits. Any-hit rate of the full collection: about 2.5%.
NSD2 HMT inh – inhibitors of human histone methyltransferase NSD2; 310,000 tested, 0.54% active; inhibition, % at 12.5 µM; NSD2 peptide methylation, AlphaScreen, 120 min; O96028; in the data active = inhibition above about 50%
Target sequence (O96028 whole entry, looked up): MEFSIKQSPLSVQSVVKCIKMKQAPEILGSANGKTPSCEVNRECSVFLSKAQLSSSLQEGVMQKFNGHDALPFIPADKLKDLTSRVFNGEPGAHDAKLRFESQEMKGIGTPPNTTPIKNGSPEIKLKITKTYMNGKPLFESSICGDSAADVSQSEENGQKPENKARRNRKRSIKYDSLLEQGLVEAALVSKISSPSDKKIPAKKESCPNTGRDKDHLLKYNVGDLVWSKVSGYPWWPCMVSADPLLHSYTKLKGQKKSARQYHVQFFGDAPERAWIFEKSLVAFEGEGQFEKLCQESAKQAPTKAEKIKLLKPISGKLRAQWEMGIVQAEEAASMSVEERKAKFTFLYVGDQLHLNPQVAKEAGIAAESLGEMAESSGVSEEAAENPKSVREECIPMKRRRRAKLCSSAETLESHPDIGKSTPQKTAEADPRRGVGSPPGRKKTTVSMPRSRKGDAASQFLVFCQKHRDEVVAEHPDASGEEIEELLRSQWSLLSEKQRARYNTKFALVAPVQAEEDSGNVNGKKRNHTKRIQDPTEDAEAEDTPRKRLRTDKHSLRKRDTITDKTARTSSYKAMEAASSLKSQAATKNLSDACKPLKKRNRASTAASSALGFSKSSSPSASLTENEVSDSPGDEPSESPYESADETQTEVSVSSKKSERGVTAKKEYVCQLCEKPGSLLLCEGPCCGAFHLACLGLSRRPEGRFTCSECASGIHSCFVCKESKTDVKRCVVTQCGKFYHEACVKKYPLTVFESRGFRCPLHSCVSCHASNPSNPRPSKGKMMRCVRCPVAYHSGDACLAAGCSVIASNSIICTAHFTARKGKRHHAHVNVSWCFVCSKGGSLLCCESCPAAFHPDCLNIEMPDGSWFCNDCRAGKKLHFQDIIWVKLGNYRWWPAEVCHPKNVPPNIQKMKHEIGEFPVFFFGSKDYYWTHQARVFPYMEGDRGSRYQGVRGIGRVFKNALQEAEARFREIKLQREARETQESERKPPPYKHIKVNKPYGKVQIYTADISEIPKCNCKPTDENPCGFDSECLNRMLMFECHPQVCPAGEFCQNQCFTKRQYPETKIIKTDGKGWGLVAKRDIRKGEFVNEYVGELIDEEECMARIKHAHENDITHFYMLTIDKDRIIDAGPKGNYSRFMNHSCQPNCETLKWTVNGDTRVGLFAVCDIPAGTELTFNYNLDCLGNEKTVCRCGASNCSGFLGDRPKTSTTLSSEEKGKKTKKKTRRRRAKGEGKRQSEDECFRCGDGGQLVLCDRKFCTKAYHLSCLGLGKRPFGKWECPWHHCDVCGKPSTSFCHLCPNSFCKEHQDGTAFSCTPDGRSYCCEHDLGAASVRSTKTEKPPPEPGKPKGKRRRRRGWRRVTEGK
Casp6 inh – inhibitors of human caspase-6. P55212. purified caspase-6, Z-VEID-R110 cleavage fluorescence. inhibition, % at 12.5 µM. 350,000 tested, 0.53% active;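 active = mean inhibition across replicates at least about 35%, with every replicate also reaching that limit, limit read from the data; inconclusive = only one of the two criteria met; inactive = neither criterion met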;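 also: 0% = median of neutral control wells and 100% = no fluorescence left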
RAD52 anneal inh – blocks human RAD52 DNA annealing. recombinant RAD52 DNA annealing, FRET fluorescence. 360,000 tested, 0.46% active. inhibition, % at 18.7 µM;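 active = every replicate showing at least 50% inhibition; inconclusive = mean inhibition at least 50% but not in every replicate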
rRNA inh HTS – inhibits bacterial ribosomal RNA function over humanized ribosomes | E. coli WT GFP vs humanized-ribosome RFP mutants, fluorescence, 24 h; active compounds read low; DMSO median 0, no signal -100 | GFP signal change (wild-type ribosome), % (test concentration not listed) | 350,000 tested, 1.6% active | AID 720706;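 active = significant combined selectivity score with lowered wild-type GFP, culture density cut under 30%, mutant RFP and density less affected; inactive = any of these conditions unmet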
MLL AF4-AF9 inh – MLL-AF4/AF9 protein interaction inhibition; P42568; AlphaScreen, biotin-AF4 peptide binding to FLAG-AF9; inhibition, % at 10 µM; 350,000 tested, 0.47% active; AID 651704;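 active = every replicate reaching a set inhibition limit, whatever the replicate mean, cut at about 25% in these data; inconclusive = mean inhibition reaches that limit but some replicates miss it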;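 also: 0% = plate neutral control median and 100% = total signal loss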
The depositor's hits bear a star.

Screening COc1cc(/C=N/NC(=O)c2c(-c3ccccc3)noc2C)ccc1O returned NSD2 HMT inh 0.
COC(=O)N/N=C/c1ccc(-c2cccc(Cl)c2)o1 was read as NSD2 HMT inh 1.
`Cc1ccc(S(=O)(=O)N2CCC(C(=O)NCCCN3CCOCC3)CC2)cc1C` gave NSD2 HMT inh -1, Casp6 inh 60*, RAD52 anneal inh 4, rRNA inh HTS 5 and MLL AF4-AF9 inh 0.
For COc1ccc(CC(=O)O/N=C(\N)c2ccccc2)cc1OC the results were NSD2 HMT inh -5, Casp6 inh -1, RAD52 anneal inh -16, rRNA inh HTS -22* and MLL AF4-AF9 inh -3.
Screening O=C(Nc1ccc(F)cc1)c1ccccc1NC(=O)C1CC=CCC1C(=O)O (centres undefined) returned NSD2 HMT inh -2, Casp6 inh 37*, RAD52 anneal inh 3, rRNA inh HTS -4 and MLL AF4-AF9 inh -1.
`Cc1ccc(NC(=O)Nc2ccc3c(c2)N(C)C(=O)CS3)cc1C` gave Casp6 inh -3, RAD52 anneal inh -113, rRNA inh HTS -13* and MLL AF4-AF9 inh 3.
CSc1ccc(CN2CCC2(C)C(=O)Nc2cccc(NS(C)(=O)=O)c2)cc1 (centres undefined) was read as NSD2 HMT inh 6, Casp6 inh 41*, RAD52 anneal inh -10, rRNA inh HTS -4 and MLL AF4-AF9 inh 0.
`C[C@@H]1CN([C@H](C)CO)C(=O)c2cccc(NC(=O)c3ccncc3)c2O[C@H]1CN(C)S(=O)(=O)c1cn(C)cn1` gave Casp6 inh 4, RAD52 anneal inh -17, rRNA inh HTS 3 and MLL AF4-AF9 inh -2.
`CCOC(=O)Nc1ccc(C(=O)/C=C/c2ccccc2)cc1` gave NSD2 HMT inh 2, Casp6 inh 6, RAD52 anneal inh -2, rRNA inh HTS -26* and MLL AF4-AF9 inh 5.
`CN(C)C(=O)c1ccc(-c2ccc([C@H]3[C@@H](CO)N4CCCCN(C(=O)C5CCC5)C[C@H]34)cc2)cc1` gave Casp6 inh 2, RAD52 anneal inh 4 and MLL AF4-AF9 inh -8.
Screening CC(=O)c1ccc(-c2cnc3c(NC=O)cc(-c4ccc(C(=O)NC5CC5)cc4)cn23)cc1 returned NSD2 HMT inh -1, Casp6 inh 9, RAD52 anneal inh -51, rRNA inh HTS 1 and MLL AF4-AF9 inh -2.
`O=c1[nH][nH]c2c([N+](=O)[O-])ccc(F)c12` gave NSD2 HMT inh 22, Casp6 inh 66*, RAD52 anneal inh -9, rRNA inh HTS 1 and MLL AF4-AF9 inh 1.
`N=C(N)c1ccc(Cl)cc1` gave NSD2 HMT inh 2, Casp6 inh 0, RAD52 anneal inh 3, rRNA inh HTS 12 and MLL AF4-AF9 inh 0.
Screening Cc1ccc(S(=O)(=O)Oc2cccc(/C=N/n3cnnc3)c2)cc1 returned NSD2 HMT inh 0, Casp6 inh -2, RAD52 anneal inh 1, rRNA inh HTS -2 and MLL AF4-AF9 inh -1.
Screening Cc1cc(=O)c2c(N(C)C)cccc2[nH]1 returned NSD2 HMT inh 23, Casp6 inh -3, RAD52 anneal inh 19, rRNA inh HTS -1 and MLL AF4-AF9 inh 32*.
COCC(=O)N1CC2(CN(Cc3ccccc3)C2)c2c([nH]c3cc(OC)ccc23)[C@H]1CO was read as RAD52 anneal inh 5, rRNA inh HTS 0 and MLL AF4-AF9 inh 1.
For COc1ccc(CCNC(=O)CSCc2ccc(Cl)cc2)cc1OC the results were NSD2 HMT inh 0, Casp6 inh 5, RAD52 anneal inh -11, rRNA inh HTS -22 and MLL AF4-AF9 inh 0.
Screening CC(=O)N1CCN=C1SCc1ccccc1 returned Casp6 inh -1, RAD52 anneal inh -14, rRNA inh HTS 2 and MLL AF4-AF9 inh -3.
`CN1CCc2cc3c(c4c2[C@H]1[C@H](O)c1ccccc1-4)OCO3` gave Casp6 inh 49*, RAD52 anneal inh 46, rRNA inh HTS -56 and MLL AF4-AF9 inh -3.
For CC[C@@H]1C/C=C\C[C@H](c2ccc(OC)cc2OC)NC(=O)[C@H](C)CC(=O)N1 the results were rRNA inh HTS 3.
Cc1ccc(-c2nc(C#N)c(N3CCC(C)CC3)o2)cc1 was read as NSD2 HMT inh 3, Casp6 inh -2, RAD52 anneal inh -7, rRNA inh HTS 1 and MLL AF4-AF9 inh 28*.
Cn1cc(CN2CCC(C(=O)NC(c3ccc(-c4ccccc4)cc3)c3cnccn3)CC2)c2ccccc21 (centres undefined) was read as NSD2 HMT inh 4, Casp6 inh 12, RAD52 anneal inh 9, rRNA inh HTS -29 and MLL AF4-AF9 inh 26*.
For Fc1ccc2c(c1)/C(=N/Nc1ccccn1)CCS2 the results were NSD2 HMT inh -9, Casp6 inh -5, RAD52 anneal inh 4, rRNA inh HTS -22* and MLL AF4-AF9 inh 17.
Screening CC(C)c1csc2nc3n(c(=O)c12)CCCCC3 returned NSD2 HMT inh 0, Casp6 inh -4, RAD52 anneal inh -3, rRNA inh HTS -33* and MLL AF4-AF9 inh -1.
Cc1cccc2cc(CN(CCCN(C)C)C(=S)NCCc3ccccc3)c(=O)[nH]c12 was read as NSD2 HMT inh 3, Casp6 inh 1, RAD52 anneal inh 8, rRNA inh HTS -17* and MLL AF4-AF9 inh 9.
`CC1(C)OC(=O)C(=Cc2ccc(-c3ccc(Cl)c(C(=O)O)c3)o2)C(=O)O1` gave Casp6 inh 58*, RAD52 anneal inh -98, rRNA inh HTS 3 and MLL AF4-AF9 inh -7.
For Cc1cc(=O)oc(C)c1C(=O)NNC(=O)C1(C)CC1Br (centres undefined) the results were NSD2 HMT inh -1, Casp6 inh -1, RAD52 anneal inh -9, rRNA inh HTS 6 and MLL AF4-AF9 inh 0.
For C[C@H]1CCCCO[C@H](CN(C)C(=O)Nc2ccc(C(F)(F)F)cc2)[C@@H](C)CN([C@@H](C)CO)C(=O)c2cc(N(C)C)ccc2O1 the results were Casp6 inh -2, RAD52 anneal inh -6, rRNA inh HTS -2 and MLL AF4-AF9 inh 21.
Screening CC(C)CC#Cc1ccc([C@@H]2[C@@H](CO)N3C(=O)CN(S(=O)(=O)c4ccccc4)C[C@@H]23)cc1 returned Casp6 inh 2, RAD52 anneal inh 9, rRNA inh HTS 1 and MLL AF4-AF9 inh -1.
For CCCNC(=O)N1[C@H](CO)[C@@H](c2ccccc2C2=CCCC2)[C@@H]1C#N the results were Casp6 inh 0, RAD52 anneal inh 16, rRNA inh HTS 12 and MLL AF4-AF9 inh -9.
COc1ccc2c3c(n(C)c2c1)[C@H](CO)NCC31CN(Cc2ccccc2Cl)C1 was read as Casp6 inh -1, RAD52 anneal inh 15, rRNA inh HTS -1 and MLL AF4-AF9 inh 43*.
`CSc1ccccc1NC(=O)Nc1cccc(F)c1` gave NSD2 HMT inh -3, Casp6 inh 0, RAD52 anneal inh -7, rRNA inh HTS 1 and MLL AF4-AF9 inh 0.
`Cc1cc(OCc2ccccc2)ccc1/C(O)=C1/C(=O)C(=O)N(Cc2cccnc2)C1c1ccncc1` (centres undefined) gave NSD2 HMT inh 4, Casp6 inh 2, RAD52 anneal inh -15, rRNA inh HTS -29* and MLL AF4-AF9 inh 0.
Screening CCN(C(=O)COC(=O)/C=C/c1ccco1)C1CCCCC1 returned NSD2 HMT inh 10, Casp6 inh 57*, RAD52 anneal inh -14, rRNA inh HTS -5 and MLL AF4-AF9 inh 1.
`COc1ccc(NC(=O)Nc2ccc3c(c2)C(=O)N([C@H](C)CO)C[C@@H](C)[C@H](CN(C)CC2CC2)OCCCC[C@H](C)O3)cc1` gave RAD52 anneal inh 15, rRNA inh HTS 3 and MLL AF4-AF9 inh 20.
